# Assay results taken from PubChem BioAssay AID1963321 (National Center for Advancing Translational Sciences (NCATS), 2024).
# Inconclusive results are not listed. Entries that show only a call come without a potency. Values without a mark were called inactive. Calls of active or inactive are those of the source. Calls come from the whole dose curve.
# Target: cAMP-dependent protein kinase catalytic subunit alpha (Homo sapiens) (UniProt P17612)
# Assay: Protein Kinase A (PKA-HiBiT) enzymatic inhibition screen - Functional assay
# Settings: luminescence; series mostly up to 57.5 µM
# Description: National Center for Advancing Translational Sciences (NCATS),
# National Institute of Health (NIH), Maryland
# Discovery and optimization of novel protein-binding ligands underlies many of the methods and applications of biology, drug discovery, clinical diagnostics, and environmental toxicology. Assays for detecting the interaction of, for example, a molecule with a macromolecular target also referred to here as the target of interest (TOI) is dependent on a compatible output technology. Depending on the nature and knowledge surrounding the TOI, whether a receptor, enzyme, regulatory subunit or scaffold, or a sequence-defined nucleic acid folded into a complex tertiary structure, assay strategies can vary widely.
# Here we exploit ligand-biased changes in the structural dynamics of the target protein to control reporter alpha complementation allowing a non-competitive, non-functional, non-separation measure of ligand-target interaction.
# Using a chemical library of >1,200 compounds enriched for scaffolds known to be associated with the inhibition of firefly luciferase (FLuc) activity (PubChem AIDs 2309) we first illustrate and compare the Structural Dynamics Response (SDR) assay vs. the standard functional FLuc enzyme assay (2). Secondly, we show the specificity and sensitivity of the SDR for the Abelson tyrosine kinase (ABL1) compared to the serine/threonine protein kinase A, using an enriched chemical library of 128 compounds selected, in part, for activity annotated with ABL1 kinase activity using the Pharos database (3).
# (1) A. S. Dixon et al., NanoLuc Complementation Reporter Optimized for Accurate Measurement of Protein Interactions in Cells. ACS Chem Biol 11, 400-408 (2016).
# Chemistry & Biology, 19, 1060 - 1072 (2012).
# (3) K. J. Kelleher et al., Pharos 2023: an integrated resource for the understudied human proteome. Nucleic Acids Res 51, D1405-D1416 (2023).
# PROTOCOL TABLE (as described by Inglese J, Shamu CE and Guy RK. 2007)
# SEQUENCE No. (e.g., 1, 2, 3, etc.); […] (e.g., C. elegans, Compounds, Incubation, Read, etc.); VALUE and DESCRIPTION.
# 1. Reagent. Dispense 4 uL PKA-N-HiBiT enzyme per well at a final enzyme concentration of 10 nM in buffer with 87.5 uM ATP (functional assay) into columns 2-48 of four replicate Greiner 1536-well white,solid bottom high base, medium plates per assay. Dispense respective buffer without enzyme at 4 uL/well in column 1 of assay plates using BioRaptr 2.
# 2. Compounds. Library compounds added at 23 nL/well by pin transfer. DMSO neutral control and H-89 positive control added at 25 nL/well, transfer by Mosquito dispenser.
# 3. Incubation. Incubate enzyme and compounds at room temperature for 30 min, protect from light.
# 4. Reagent. (Functional assay) Transfer 25 nL of kemptide peptide substrate to each well of four replicate kinase assay plates with Mosquito dispenser.
# 5. Incubation. (Functional assay) Kinase Enzyme incubated with peptide substrate for 3 h at room temperature, protected from light.
# 6. Reagent. (Functional assay) Add 4 uL/well of Kinase-Glo Plus reagent (Promega) to kinase activity assay plates.
# 7. Detector. (Functional assay) Luminescence measured using CCD-based camera (ViewLux) with settings as follows: Exposure, 1 sec; Gain, High; Speed, Slow; Binning, 2X.
# Inglese J, Shamu CE and Guy RK, Reporting data from high throughput screening of small molecule libraries, Nature Chemical Biology, 2007, 3(8): 438-441. doi.org/10.1038/nchembio0807-438.
Structure (SMILES),Potency,"activity change, negative = inhibition"
O=c1c(O)c(-c2ccc(O)c(O)c2)oc2cc(O)cc(O)c12,inactive,–
CSc1cccc(Nc2ncc3cc(-c4c(Cl)cccc4Cl)c(=O)n(C)c3n2)c1,inactive,–
Cc1ccc(-n2nc(C(C)(C)C)cc2NC(=O)NCc2cc(F)ccc2Oc2ccc3c(cnn3CCO)c2)cc1,inactive,–
Nc1nc(Nc2ccc(S(N)(=O)=O)cc2)n(C(=S)Nc2c(F)cccc2F)n1,inactive,–
COc1cc2ncnc(Oc3cccc(NC(=O)Nc4cc(C(C)(C)C(F)(F)F)on4)c3)c2cc1OC,inactive,–
Oc1ccc(-c2ccc(-c3cc(Nc4cccc(CNC5CC5)c4)n[nH]3)cc2)c(O)c1,inactive,–
CCCS(=O)(=O)Nc1ccc(F)c(C(=O)c2c[nH]c3ncc(Cl)cc23)c1F,inactive,–
CC[C@@](C)(Nc1ccnc(-c2c[nH]c3ncccc23)n1)C(=O)NCC(F)(F)F,inactive,–
FC(F)(F)c1ccc(/C=C/c2nc(COc3ccc(CCCCn4ccnn4)cc3)co2)cc1,inactive,–
CN1CCN(CCOc2cc(OC3CCOCC3)c3c(Nc4c(Cl)ccc5c4OCO5)ncnc3c2)CC1,inactive,–
COc1ccc(-n2c(C)c([N+](=O)[O-])c3ccc(O)cc32)cc1,inactive,–
CC(C)(C)n1nc(-c2cccc3ccccc23)c2c(N)ncnc21,inactive,–
C=CC(=O)N1CCC(Oc2cc3c(Nc4ccc(Cl)c(Cl)c4F)ncnc3cc2OC)CC1,inactive,–
CCNC(=O)Nc1ccc(-c2nc3c(c(N4CCOC[C@@H]4C)n2)CCN(c2ncccn2)C3)cc1,inactive,–
O=C(NC1CCNCC1)c1[nH]ncc1NC(=O)c1c(Cl)cccc1Cl,inactive,–
CC(C)(NS(=O)(=O)c1ccc2c(Cl)cnc(N=C(N)N)c2c1)C(=O)O,inactive,–
CNc1ncc2cc(-c3cc(NC(=O)NCCC(C)(C)C)c(F)cc3C)c(C)nc2n1,inactive,–
CO[C@H]1/C=C/O[C@@]2(C)Oc3c(C)c(O)c4c(O)c(c(/C=N\N5CCN(C6CCCC6)CC5)c(O)c4c3C2=O)NC(=O)/C(C)=C\C=C\[C@H](C)[C@H](O)[C@@H](C)[C@@H](O)[C@@H](C)[C@H](OC(C)=O)[C@@H]1C,inactive,–
Cc1nc2ccc(-n3ncc(C(=O)c4cc5ccccc5[nH]4)c3N)cc2[nH]1,inactive,–
CNS(=O)(=O)c1ccc2c(c1)/C(=C/c1[nH]c3c(c1CCCN1CCN(C)CC1)CCCC3)C(=O)N2,inactive,–

Structure (SMILES),Potency,"activity change, negative = inhibition"
COc1cc(NC(=O)c2cccc(-n3cc(NC(=O)Nc4cccc(C)c4)cn3)c2)cc(OC)c1OC,inactive,–
O=S(=O)(/N=C/c1c(O)ccc2ccccc12)c1cccs1,inactive,–
COc1cc(N2CCC(N3CCN(C)CC3)CC2)ccc1Nc1ncc(Cl)c(Nc2ccccc2P(C)(C)=O)n1,inactive,–
C=CC(=O)Nc1cc2c(Nc3ccc(F)c(Cl)c3)ncnc2cc1OCCCN1CCOCC1,inactive,–
COc1cc2ncnc(Nc3ccc(F)c(Cl)c3)c2cc1OCCCN1CCOCC1,inactive,–
COc1cc2c(Oc3ccc4[nH]c(C)cc4c3F)ncnc2cc1OCCCN1CCCC1,inactive,–
CNC(=O)c1ccccc1Nc1nc(Nc2ccc(N3CCOCC3)cc2OC)ncc1Cl,inactive,–
Cc1cn(-c2cccc(NC(=O)c3ccc(C)c(Nc4nccc(-c5cccnc5)n4)c3)c2)cn1,inactive,–
O=C(c1cccc(Cl)c1F)N1CCN(Cc2cccc(Nc3nccs3)n2)CC1,inactive,–
CCOc1ccn(-c2ccc(F)cc2)c(=O)c1C(=O)Nc1ccc(Oc2ccnc(N)c2Cl)c(F)c1,0.0153 µM (active),–
Cc1cc(NC(=O)c2ccc(C)c(Nc3nccc(-c4cccnc4)n3)c2)cc(-n2cnc(C)c2)c1,inactive,–
C=CC(=O)N1CCC[C@@H](n2nc(-c3cccc(C(=O)Nc4ccc(C(C)C)c(C)c4)c3)c3c(N)ncnc32)C1,inactive,–
COc1cc(N2CCN(C)CC2)ccc1Nc1nc(N)c(C(=O)c2c(Cl)cccc2Cl)s1,inactive,–
C[C@@H](NC(=O)c1ncnc(N)c1Cl)c1ncc(C(=O)Nc2cc(C(F)(F)F)c(Cl)cn2)s1,inactive,–
CN(c1ncccc1CNc1nc(Nc2ccc3c(c2)CC(=O)N3)ncc1C(F)(F)F)S(C)(=O)=O,24.3 µM (active),–
Cc1[nH]c(/C=C2\C(=O)Nc3ccc(S(=O)(=O)Cc4c(Cl)cccc4Cl)cc32)c(C)c1C(=O)N1CCC[C@@H]1CN1CCCC1,inactive,–
Cc1cc(F)ccc1-c1nc(NCCN=C(N)NC#N)nc2c1ccc(=O)n2-c1c(F)cccc1F,inactive,–
O=C(O)C1(Cc2cccc(Nc3nccs3)n2)CCC(Oc2cccc(Cl)c2F)CC1 (stereo not given),inactive,–
c1ccc2c(-c3cnn4cc(-c5ccc(N6CCNCC6)cc5)cnc34)ccnc2c1,–,8.42% [at 6.37 µM]
COc1cc(N2CCC(O)CC2)ccc1Nc1nc(Nc2ccccc2S(=O)(=O)C(C)C)c2[nH]cnc2n1,inactive,–
